Hit rate of the full screen: of about 330,000 compounds, about 560 (0.17%) were called active. This is one part of a sample in which actives are shown more often than they occur.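 How the source made its calls: active means activation at or above 40% of the spot to cytoplasm intensity ratio, with at least 20 cells analyzed; inconclusive means wells under 20 cells, flagged as cytotoxic or low count; inactive means the rest.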

Test [1] can be described thus: agonists of human NTR1, primary screen, imaging, U2OS cells, beta-arrestin-GFP, high content (AID 493036).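 On activation: 0% = DMSO without peptide and 100% = 100 nM NTR1 peptide.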 As to conditions: NTR1-U2OS beta-arrestin-GFP spot imaging, agonist mode; measured here: cell count, cytotoxicity flag; at 20 µM.
For test [2], the target named is Neurotensin receptor type 1 (Homo sapiens) (UniProt P30989). Described as above. To be noted: NTR1-U2OS beta-arrestin-GFP spot imaging, agonist mode; at 20 µM; stronger effect = higher value.
Sequence of Neurotensin receptor type 1 (Homo sapiens) (P30989 whole entry, looked up): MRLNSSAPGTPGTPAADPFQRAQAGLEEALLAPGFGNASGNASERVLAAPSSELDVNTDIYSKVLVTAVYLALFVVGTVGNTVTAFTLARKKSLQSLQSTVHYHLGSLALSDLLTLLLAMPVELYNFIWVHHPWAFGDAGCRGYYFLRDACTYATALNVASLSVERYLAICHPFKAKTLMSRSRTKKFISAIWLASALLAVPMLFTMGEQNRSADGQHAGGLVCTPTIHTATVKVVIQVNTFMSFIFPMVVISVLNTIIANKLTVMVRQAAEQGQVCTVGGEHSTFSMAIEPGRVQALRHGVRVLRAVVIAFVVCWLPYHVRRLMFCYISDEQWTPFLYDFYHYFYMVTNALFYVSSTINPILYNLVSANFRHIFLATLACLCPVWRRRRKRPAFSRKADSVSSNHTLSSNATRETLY

As for `O=C(O)COc1ccccc1/C=C1\C(=O)NC(=O)N(CCC2=CCCCC2)C1=O`, in test [1], the cell count was found to be 52 cells. In test [2], the activation was 0% (inactive).
`O=C(CCCn1c(=O)[nH]c2cc(Cl)ccc2c1=O)N1CCC2(CC1)OCCO2` displayed a cell count in test [1] of 62 cells. For the same compound, the activation in test [2] is 1.7% (inactive).
For `Cc1cccc(N2C(=O)NC(=O)/C(=C\c3cnn(-c4ccccc4)c3)C2=O)c1` the same measures were 57 cells and 45.7% (active).
For `COc1cccc(N2C(=O)NC(=O)/C(=C\c3ccc([N+](=O)[O-])s3)C2=O)c1` the same measures were 25 cells and -0.6% (inactive).
`CC1CCCCN1Cc1cccnc1` (stereo not given) displayed a cell count in test [1] of 41 cells. The activation in test [2] is 1.8% (inactive).
For `COc1ccc(C(=O)C2CN(C)CC2C(=O)c2ccc(OC)cc2)cc1` (stereo not given) the same measures were 41 cells and -0.1% (inactive).
`O=C1NC(=O)N(Cc2ccco2)C(=O)/C1=C\c1ccc(-c2ccc(F)cc2)o1` displayed a cell count in test [1] of 62 cells. For the same compound, the activation in test [2] was 23.3% (inactive).
Taken in the same sequence, the figures for `COC(=O)C1=C(c2cc3ccccc3s2)C[C@@H]2CC[C@H]1N2C(=O)NCCO` were 97 cells and 0.3% (inactive).
Taken in the same sequence, the figures for `O=C1NC(=O)N(c2ccccc2)C(=O)/C1=C/c1ccc([N+](=O)[O-])s1` were 47 cells and -0.1% (inactive).
In test [1], `O=C1NC(=O)N(CCc2ccc(F)cc2)C(=O)/C1=C/C=C/c1ccccc1` had a cell count of 50 cells. Also, in test [2], the activation is 41.5% (active).

The values above are taken from PubChem BioAssay AID493036 (Sanford-Burnham Center for Chemical Genomics, 2011).
